Most compounds without a hit are left out; they make up all but 11% or so of the library.
VDR inhibitor: inhibitors of human vitamin D receptor | 400,000 tested, 0.93% active | P11473 | Potency, µM, without a hit: max response, negative = inhibition, hits mostly inhibitors | AID 504847 | VDR-SRC2-3 peptide fluorescence polarization, 2 h; also: % is scaled to controls: 0 for no effect and ±100 for the full control effect
Target sequence (P11473 whole entry, looked up): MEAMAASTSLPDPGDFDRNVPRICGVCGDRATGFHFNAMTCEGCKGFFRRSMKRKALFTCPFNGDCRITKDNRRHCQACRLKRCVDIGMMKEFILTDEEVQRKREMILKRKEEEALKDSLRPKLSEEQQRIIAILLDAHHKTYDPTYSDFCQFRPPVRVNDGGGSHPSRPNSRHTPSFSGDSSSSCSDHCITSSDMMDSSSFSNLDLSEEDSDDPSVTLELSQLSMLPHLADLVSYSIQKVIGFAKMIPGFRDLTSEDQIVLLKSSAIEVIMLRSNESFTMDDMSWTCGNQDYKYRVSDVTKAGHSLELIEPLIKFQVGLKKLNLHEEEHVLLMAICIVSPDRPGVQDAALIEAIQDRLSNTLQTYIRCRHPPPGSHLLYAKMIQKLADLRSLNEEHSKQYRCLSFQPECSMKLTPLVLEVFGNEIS
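Reagent solutions, kept cold and dark, are dispensed first; compounds are then pinned in at 23 nl, plates briefly spun, and incubated 2 h at ambient temperature. Inhibition of VDR–SRC2-3 peptide binding is read by fluorescence polarization.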
G9a inh: inhibitors of human histone lysine methyltransferase G9a | G9a H3K9 monomethylation, AlphaScreen, 2 h | Potency, µM (highest dose often 102 µM), for the others: at the highest dose activity, negative = inhibition, hits mostly inhibitors | 350,000 tested, 8.8% active | AID 504332; also: % is scaled to controls: 0 for no effect and ±100 for the full control effect; nearly all actives have a fitted effect of over 75% in size
Target sequence (Q96KQ7 913-1193 limits assumed): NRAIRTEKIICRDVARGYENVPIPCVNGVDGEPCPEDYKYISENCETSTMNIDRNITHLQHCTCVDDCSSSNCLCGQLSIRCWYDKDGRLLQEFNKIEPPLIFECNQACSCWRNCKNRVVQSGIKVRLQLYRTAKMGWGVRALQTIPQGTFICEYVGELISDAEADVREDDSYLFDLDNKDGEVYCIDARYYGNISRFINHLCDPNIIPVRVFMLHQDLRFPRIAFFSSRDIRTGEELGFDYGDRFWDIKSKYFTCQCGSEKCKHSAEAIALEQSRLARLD
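Quantitative HTS format: methyltransferase activity on a biotin-tagged H3K9 peptide is measured by AlphaScreen, using a rabbit anti-monomethyl-H3K9 antibody with streptavidin donor and anti-IgG acceptor beads. Final levels are 20 nM enzyme, 500 nM peptide, 20 uM SAM; 2 h RT.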
PLK1 PBD inh: inhibitors of human PLK1 polo-box domain binding; P53350; Plk1 PBD binding of FITC phosphopeptide, fluorescence polarization; Potency, µM, for the others: max response, negative = inhibition, usual class: inhibitors; 360,000 tested, 2.8% active; AID 720504; also: series mostly up to about 57 µM; % is scaled to controls: 0 for no effect and ±100 for the full control effect; nearly all actives have a fitted effect of over 65% in size
JMJD2A Tudor: JMJD2A Tudor domain (human) inhibition. O75164. AlphaScreen JMJD2A-Tudor / H3K4me3 peptide binding. Potency, µM (titrated, usually from 114 µM), inactives show at the highest dose activity change, negative = inhibition, hits mostly inhibitors. 390,000 tested, 4.4% active. AID 504339; also: % is scaled to controls: 0 for no effect and ±100 for the full control effect; nearly all actives have a fitted effect of over 50% in size
HP1b chromo inh: HP1-beta chromodomain-methylated histone interaction inhibition; P83916; AlphaScreen HP1-beta / biotin-H3K9me3 peptide binding; Potency, µM (highest dose often 114 µM), without a hit: at the highest dose activity change, negative = inhibition, most hits filed as inhibitors; 390,000 tested, 0.56% active; AID 540317; also: nearly all actives have a fitted effect of over 70% in size
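HP1-beta protein (50 nM final) preincubated 30 min at room temperature with biotinylated H3(1-18)K9me3 peptide (50 nM) in PBS pH 7.4, 0.01% Tween-20, then compound added for 30 min. AlphaScreen streptavidin donor/nickel chelate acceptor beads (10 ug/mL final), 30 min dark, luminescence read.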
BAZ2B inh: BAZ2B (human) inhibition; Q9UIF8; AlphaScreen BAZ2B-H3K14Ac peptide displacement; Potency, µM (series often up to 114 µM), inactives show at the top dose activity change, negative = inhibition, most hits filed as inhibitors; 360,000 tested, 4.4% active; also: % is scaled to controls: 0 for no effect and ±100 for the full control effect; nearly all actives have a fitted effect of over 60% in size
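Multi-concentration screen (max 110 uM) measuring displacement of acetylated histone H3 peptide from BAZ2B by AlphaScreen, using 50 nM protein, 50 nM peptide and 10 ug/mL streptavidin donor plus Ni-chelate acceptor beads.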
* hit, by the source's call; u = inconclusive; x = no result shown; [ ] = another dose, or the depositor's remark. Calls follow the shape of the dose curve; as a rule, active = well fitted curve in the direction sought with a large enough effect; inconclusive = small, poorly fitted or top-dose-only effect, or another doubt; inactive = no such curve, though single readings can be large; an effect the other way counts as inactive or inconclusive. Potency is read from the fitted curve at half-maximal effect.

SMILES | VDR inhibitor | G9a inh | PLK1 PBD inh | JMJD2A Tudor | HP1b chromo inh | BAZ2B inh
COCCNC(=O)Cn1nc(N2CCN(c3ccccc3OC)CC2)ccc1=O | 7% | 4%[59 µM] | x | -1% | 31% | 2%
Cc1cnc(CNc2cc(-c3ccoc3)ncn2)cn1 | 45µM* | x | x | x | x | x
Cc1cc(C)c2c(NC(N)=S)n[nH]c2n1 | -9% | 25µM* | -1% | 32µM* | -1% | 0%
Brc1ccccc1-c1nnc2sc(-c3ccc4c(c3)OCCO4)nn12 | 9% | 6%[12.7 µM] | -4% | -18% | 15% | 1%
COc1cc2c(cc1OC)C1=NC(=O)CN1C(SCc1ccc(C)cc1)=N2 | -9% | u | -7% | -13%[57.1 µM] | 14% | 79µM*
COCCSc1nnc(NC(=O)c2cc(C(=O)OC)cc([N+](=O)[O-])c2)s1 | -14% | 50µM* | -10% | -16% | 20% | -37%
Cc1ccccc1CC1(CO)CCCN(C(=O)c2ccc(F)cc2)C1 (stereo not drawn) | 22% | 4% | 3% | -6% | 28% | -1%
COCCn1c(=S)[nH]c2cc(C(=O)NCc3ccccc3)ccc2c1=O | x | x | -9% | x | x | x
CCOC(=O)c1cc2c(ccn2-c2ccc(F)cc2)n1CC(=O)N1CCN(C(=O)c2ccco2)CC1 | -4% | -2% | -5% | -8% | 37% | 8%
COc1cc(C)c(CN2CCN(c3ncccn3)CC2)cc1C | 0% | x | 5% | 50µM* | u | x
CCn1c(CC(=O)Nc2cccc(OC)c2)nnc1SCC(=O)Nc1nccs1 | 6% | 56µM* | -7% | -10% | 24% | 8%
COCCn1nnnc1CN1CCOCC1 | -3% | 50µM* | -11% | -22% | 7% | -6%
Cn1nc(C(F)(F)F)cc1Oc1ncc(C(F)(F)F)cc1Cl | 1.4µM* | 10% | -12% | 0% | 40% | 3%
CNc1sc(C(=O)c2ccccc2F)c(N)c1-c1nc2ccccc2s1 | -14% | u | -1% | 50µM* | u | 40µM*
COc1cccc(CNC(=O)[C@@H]2CCCN2C(=O)[C@H]2CCCCN2C(=O)c2cccc(OC)c2)c1 | x | x | -4% | x | x | x
CN1CCN(C(c2ccc(F)cc2)c2nnnn2Cc2cccs2)CC1 (stereo not drawn) | 12% | u | -11% | -28% | 41% | u
O=C(c1cccc(F)c1)N1CCC[C@@]2(CCN(c3ccccc3)C2)C1 | 45µM* | 6%[12.7 µM] | x | x | x | x
COc1ccc(C2=C(N3CCN(c4cccc(C)c4C)CC3)c3ccccc3C2=O)cc1 | -14% | 3.2µM* | x | 5µM* | u | 2.2µM*
Cc1cc(C)c(/C=C(\C#N)C(N)=S)c(C)c1 | -25% | 45µM* | -6% | -32% | 1% | 1%
Cc1cc(C)c2c(N=NN(C)C)[nH]nc2n1 | 4% | 45µM* | u | -6% | 31% | 5%
CCOC(=O)C(NC(=O)c1cccnc1)(Nc1cccc(C)n1)C(F)(F)F (stereo not drawn) | -6% | 6%[2.33 µM] | -6% | -4% | 28% | 1%
O=C(NCC1CC1)c1ccc(Nc2nc3ccc(Br)cc3[nH]2)cc1 | -8% | u | 11µM* | 20µM* | u | -32%
CC(=O)Oc1cccc(/C=C2\C=C(c3ccc(C)cc3)OC2=O)c1 | u | u | 19µM* | u | -4% | -15%
Cc1csc(C(C#N)C(=O)c2ccncc2)n1 (stereo not drawn) | 5% | 50µM* | -11% | -17% | 14% | -38%
CCOC(=O)C1CCCN(C(=O)CSc2ccc(Br)cc2)C1 (stereo not drawn) | u | 34% | 24µM* | 14µM* | -12% | 15%
SMILES | VDR inhibitor | G9a inh | PLK1 PBD inh | JMJD2A Tudor | HP1b chromo inh | BAZ2B inh
N#Cc1nc(-c2ccc(COc3ccc(Cl)cc3)o2)oc1N1CCC(C(N)=O)CC1 | -5% | 8.9µM* | x | -22% | 12% | u
C/C(CC1CC(C)(C)OC1=O)=N\NC(N)=S (stereo not drawn) | -9% | 32µM* | -15% | 7.1µM* | 7% | u
CCOc1cc(CNCc2cc(OC)cc(OC)c2)ccc1OC | -1% | 40µM* | -8% | 1µM* | u | u
COc1cc2c(cc1OC)CN(C(=O)C1CCC(=O)N(CCCN3CCOCC3)C1)CC2 (stereo not drawn) | 12% | x | 0% | -10% | 30% | -3%
Cc1cc2ncn(-c3ncccc3[N+](=O)[O-])c2cc1C | -6% | 11µM* | -23% | u | -2% | 89µM*
O=C1NC(=S)S/C1=C\c1ccc2ccccc2c1 | 6% | -5% | 30µM* | u | -5% | 50µM*
COc1ccc(Cl)cc1N=Cc1c(O)cc(C)oc1=O | 8% | x | 1% | -15% | 12% | x
Cc1cn([C@H]2C[C@H](O)[C@@H](/C=C/C(=O)NCCc3ccc4c(c3)OCO4)O2)c(=O)[nH]c1=O | x | x | 1% | x | x | x
CC(NC(=O)c1cncc(Br)c1)c1ccc(S(N)(=O)=O)cc1 (stereo not drawn) | -10% | 6%[12.7 µM] | -9% | 2%[11.4 µM] | 43% | -1%
COc1cc(C)nc(OCCNS(=O)(=O)c2cc(C)ccc2C)n1 | 21% | 0%[2.33 µM] | 3% | 5% | 21% | 3%
CC(=O)Nc1ccc(C2Nc3ccccc3C(=O)N2C2CCCCC2)cc1 (stereo not drawn) | 0% | -8%[59 µM] | -2% | -9% | 23% | x
COc1cc(C(C2C(=O)CC(C)(C)CC2=O)C2C(=O)CC(C)(C)CC2=O)ccc1OC(C)=O | u | x | u | 6% | 47% | x
Cc1cc(C(=O)CN2CCCCC2)c(C)n1-c1ccc(F)cc1 | -8% | -13%[59 µM] | -8% | -29% | -14% | u
N#Cc1c(C#N)c(-c2ccccc2)n(-c2ccc(C(=O)O)cc2)c1N | 12% | 56µM* | -5% | -20% | 18% | u
CCOC(=O)C1CCCN(C(=O)CSc2nc(C)cc(C)n2)C1 (stereo not drawn) | -1% | -23% | -14% | u | -1% | -1%
CC(Oc1cc2oc(=O)c3c(c2cc1Cl)CCC3)C(=O)NCCCN1CCOCC1 (stereo not drawn) | -16% | -12%[59 µM] | 0% | -4% | 25% | 14%
COc1ccc(OCc2nn3c(-c4cccc(OC)c4)nnc3s2)cc1 | -7% | u | -1% | -19% | 38% | -24%
CCN(CC)CCNC(=O)c1ccc(NC(=O)C2CC(=O)N(c3ccc4c(c3)OCCO4)C2)cc1 (stereo not drawn) | 27% | 40µM* | -27% | -9% | 13% | 0%
CC(=O)Nc1ccc(SCC(CC(C)C)N2CCN(C)CCC2=O)cc1 (stereo not drawn) | -17% | x | x | -8% | 34% | x
CCOc1cc(N2CCOCC2)c(OCC)cc1NC(=O)CN1CCC(Cc2ccccc2)CC1 | 29% | 50µM* | -12% | 22µM* | 25µM* | 32µM*
Cc1cccc(NC(=O)c2cccc(S(=O)(=O)Nc3c(C)n(C)n(-c4ccccc4)c3=O)c2)c1 | -18% | x | 2% | -7% | -3% | x
O=C(Cn1cncn1)N/N=C/c1cc([N+](=O)[O-])ccc1O | -16% | 20%[59 µM] | -6% | 25µM* | 35% | 22µM*

Screens deposited in PubChem by National Center for Advancing Translational Sciences (NCATS).
